Measured values taken from article PMC4336329 (PLoS ONE, 2015).
Hit rate of the full screen: of about 310,000 compounds, about 14,000 (4.5%) showed an effect of 50% or more. Effects have a minus sign here. What follows is part of a selection rich in strong results, with near analogues and random picks from the rest.

molecular target: human ether-à-go-go-related gene (hERG) potassium channel (human, UniProt Q12809); assay: primary screen, population patch clamp on CHO cells stably expressing hERG; higher = less effect of the substance
Sequence (Q12809 whole entry, looked up): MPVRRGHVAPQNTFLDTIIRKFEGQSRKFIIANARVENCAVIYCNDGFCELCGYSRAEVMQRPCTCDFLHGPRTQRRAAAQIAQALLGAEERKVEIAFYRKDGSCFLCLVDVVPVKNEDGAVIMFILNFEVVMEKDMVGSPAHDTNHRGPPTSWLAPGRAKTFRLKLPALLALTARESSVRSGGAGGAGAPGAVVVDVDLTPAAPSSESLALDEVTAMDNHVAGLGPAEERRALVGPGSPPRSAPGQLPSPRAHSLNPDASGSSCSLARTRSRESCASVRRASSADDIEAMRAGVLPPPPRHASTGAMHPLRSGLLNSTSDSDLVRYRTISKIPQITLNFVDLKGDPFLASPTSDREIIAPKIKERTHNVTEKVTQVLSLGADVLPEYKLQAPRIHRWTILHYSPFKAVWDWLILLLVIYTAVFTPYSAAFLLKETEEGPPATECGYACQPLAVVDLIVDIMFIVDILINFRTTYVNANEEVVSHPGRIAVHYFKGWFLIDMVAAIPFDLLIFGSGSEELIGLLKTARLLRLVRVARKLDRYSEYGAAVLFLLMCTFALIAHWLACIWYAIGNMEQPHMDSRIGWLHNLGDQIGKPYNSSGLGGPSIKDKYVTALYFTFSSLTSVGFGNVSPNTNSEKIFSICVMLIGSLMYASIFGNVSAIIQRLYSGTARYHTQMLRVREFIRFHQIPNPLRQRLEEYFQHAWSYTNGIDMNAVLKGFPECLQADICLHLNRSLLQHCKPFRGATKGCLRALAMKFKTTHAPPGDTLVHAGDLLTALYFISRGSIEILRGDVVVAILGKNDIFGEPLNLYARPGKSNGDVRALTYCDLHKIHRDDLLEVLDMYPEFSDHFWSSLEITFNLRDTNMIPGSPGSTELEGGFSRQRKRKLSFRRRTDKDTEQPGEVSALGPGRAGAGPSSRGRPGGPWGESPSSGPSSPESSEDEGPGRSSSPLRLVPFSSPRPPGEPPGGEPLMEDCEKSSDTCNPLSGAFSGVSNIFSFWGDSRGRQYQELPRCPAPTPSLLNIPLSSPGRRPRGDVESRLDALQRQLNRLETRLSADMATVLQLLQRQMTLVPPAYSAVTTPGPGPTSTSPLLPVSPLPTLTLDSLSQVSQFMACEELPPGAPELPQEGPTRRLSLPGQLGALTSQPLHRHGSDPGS
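Also: peak tail current of the secondary pulse compared with the same well before compound.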

Compound | hERG current change (%, negative = inhibition) at 10uM [%]
COc1ccc(/C=N/n2cncn2)cc1Cn1cc([N+](=O)[O-])cn1 | -32.1
O=C(c1ccc(Cl)cc1)N1N=CCC1(O)c1ccc(Cl)cc1 (stereo not shown) | 15.7
Cl.OC(CNC1CCCC1)COc1ccccc1Br (stereo not shown) | 7.79
CCOc1ccc(C(=O)Nc2c(C(N)=O)oc3ccccc23)cc1 | 11.9
COc1ccc(CN2CCN(Cc3c[nH]c4ccccc34)CC2)cc1.O=C(O)C(=O)O | -67.5
CC1CCCN(CCCNC(=O)c2coc3nc4ccccc4nc23)C1 (stereo not shown) | -5.67
O=C(O)CC1S/C(=N\N=C/c2ccccc2)N(c2ccc(O)cc2)C1=O (stereo not shown) | 13.4
O=C(Nc1cc(C(F)(F)F)ccc1Cl)c1ccc(NC(=O)C(F)(F)F)cc1 | 0.159
COc1ccccc1NS(=O)(=O)c1ccc(NC(=O)c2nc3nc(C)cc(C(F)F)n3n2)cc1 | -13.8
Cl.c1ccc(-c2nc(NCc3ccco3)c3ccccc3n2)cc1 | -33.4
Cc1ccc(-n2c(C)cc(/C=C3\NC(=O)NC3=O)c2C)c(C)c1 | -5.9
CCOC(=O)c1cc(CC)sc1NC(=O)CN1CCN(C(=O)C2CCCO2)CC1 (stereo not shown) | -65.9
COc1ccc(OC)c(N=Cc2c(O)c3ccccc3oc2=O)c1 | 12.9
COC(=O)c1c(NC(=O)Cc2ccccc2)sc2c1CCN(C(C)C)C2.Cl | -61.4
CC(=O)N(C)c1ccc(NC(=S)Nc2cccc3ccccc23)cc1 | 3.38
CCOc1cc(CN2CCCC(CNC(=O)c3ccc(F)cc3)C2)ccc1OC (stereo not shown) | -66.2
Cc1nn(-c2ccc(Cl)cc2Cl)c(=O)c2ccccc12 | -11.3
N#Cc1ccccc1OCC(=O)Nc1ccc2c(c1)OCCCO2 | 3.08
CCOc1ccc(NC(=O)CN(C)C(=O)c2ccc(N3CCOCC3)c([N+](=O)[O-])c2)cc1OCC | -19.1
O=c1[nH]c(/C=C/c2ccccc2)c([N+](=O)[O-])c(=O)[nH]1 | 5.45
CCOC(=O)c1c(C)n(Cc2ccccc2)c2ccc(O)cc12 | 4.43
CCOc1ccc(NC(=O)CCNC(=O)c2ccco2)cc1 | 6.08

Compound | hERG current change (%, negative = inhibition) at 10uM [%]
Cc1nn(-c2ccccc2)c2nc(-c3ccccc3)cc(C(=O)N3CCOCC3)c12 | -25.9
COc1ccc(-c2nnc(SCC(=O)NCc3cccs3)n2CC(C)C)cc1 | -15.2
COCCNC(=O)c1cc(-c2ccc(OC)c(OC)c2)on1 | -1.95
COC(=O)c1cc2c(cc1NC(=O)CSCCc1ccccn1)OCO2 | 7.82
Cc1csc(=O)n1CC(=O)OCC(=O)c1ccc(Br)cc1 | -14
Cc1ccc(N2CC(C(=O)OCc3ccccc3)CC2=O)cc1 (stereo not shown) | -15.6
Cn1nc(-c2ccc(Cl)cc2)c2cc(C(=O)NCCCN3CCOCC3)sc21 | -13.1
Cc1ccc(C(=O)NC(=S)Nc2cc(C(F)(F)F)ccc2Cl)cc1 | 20.3
CCN(CC)c1ccc(CN2CCCCCC2)cc1 | -20.4
CCO[C@H]1OC(C(=O)N2CCOCC2)=C[C@@H](C2CC2)[C@@H]1CCCO | 19.9
COc1ccccc1/C=C/[C@@H]1C[C@H]2CN(Cc3cccc(Cl)c3)C(=O)[C@]23CCCN13 | -75.4
O=C(NCc1ccccc1)C1CCCN(S(=O)(=O)c2cccs2)C1 (stereo not shown) | -0.56
COc1ccccc1NC(=O)c1ccc(C(=O)c2ccccc2)o1 | -69.4
Nc1c(Cl)c(Cl)nc(C(=O)OCC(=O)N2CCCC2=O)c1Cl | -22.5
COc1ccc(C(=O)C2CCCN(CCO)C2)c(C)c1 (stereo not shown) | 4.23
CN(CC(=O)Nc1ccc(Cl)c(C(F)(F)F)c1)C(=O)Cc1n[nH]c(=O)c2ccccc12 | -16.2
O=C(NCCCn1ccnc1)c1ccc(Cl)c(Cl)c1 | -17.3
O=C(CCN1C(=O)COc2ccccc21)N1CCN(c2ccccn2)CC1 | -69.3
N#CC1(c2ccccc2)CCCN1C(=O)c1ccc(Br)cc1 (stereo not shown) | -8.79
CN1CCC(=O)N([C@H](CSc2ccccc2)c2ccccc2)CC1 | -64.9
COCCN(C(=O)Nc1ccc(OC)cc1OC)C1CCN(C(C)=O)CC1 | 7.58
Brc1ccccc1OCCNCc1ccccc1.O=C(O)C(=O)O | -29.8

Compound | hERG current change (%, negative = inhibition) at 10uM [%]
Cc1cc2nc(-c3ccc(=O)[nH]c3)n(Cc3ccccc3)c2cc1C | -35.2
CCOc1ccc(N(CC)C(=O)CCS(=O)(=O)c2cccc3nonc23)cc1 | -4.92
COc1cc(=O)n(C)c2ccccc12 | -4.88
O=C(CN1CCOCC1)N1CCN(c2ccc([N+](=O)[O-])cc2)CC1 | -71.6
O=C(Nc1ccc(N2CCCCC2)cc1)c1cccnc1Cl | 13.4
CCOC(=O)N1CCN(c2nc(C)c3c(n2)CCCC3=O)CC1 | 7.97
CN1CCN(C2=C(NS(=O)(=O)c3ccccc3)C(=O)c3ccccc3C2=O)CC1 | 2.75
CCCOc1ccc(N2C(=O)CC(N3CCOCC3)C2=O)cc1 (stereo not shown) | -3.38
COc1ccc2oc(C(=O)CCC(=O)O)c(N)c2c1 | 4.93
COc1ccc(C(CCNC(C)c2ccccc2)c2ccc(F)cc2)cc1 (stereo not shown) | -54.6
COc1ccc(Br)cc1C(=O)Nc1cc(C)cc(C)c1 | 5.21
CCN1CCN(CCOCCOc2ccccc2)CC1.O=C(O)C(=O)O | 10.8
C[C@H]1CN=C(N(C)C)N1CCc1ccccc1 | 6.72
Cc1ccc(CN2CCN(Cc3cn[nH]c3-c3cccc(F)c3)CC2CCO)o1 (stereo not shown) | -25.8
O=C(NC1CC1)c1cc2c(s1)-c1ccccc1OC2 | 12.6
N=c1c2c3c(sc2nc2n1CCCCC2)CCCC3 | -45.2
CC(=O)c1ccc(OCC(O)CN2CCN(CCO)CC2)cc1.Cl (stereo not shown) | 9.1
Cn1c(=O)c2c(nc(SCC(=O)Nc3ccccc3N3CCCCC3)n2C)n(C)c1=O | -54
CN(C)c1ccnc(N(Cc2ccccc2)Cc2ccccc2)c1C#N.Cl | -6.74
Cc1csc(SCC(=O)NCc2cccc(Cl)c2)n1 | -7.05
O=C(OCCN1C(=O)c2ccccc2C1=O)c1cc2ccccc2o1 | 1.62
O=C(CCNC(=O)c1ccccc1Cl)Nc1cc(S(=O)(=O)N2CCOCC2)ccc1N1CCCC1 | -8.58

Compound | hERG current change (%, negative = inhibition) at 10uM [%]
COc1ccccc1N1CCN(C(=O)c2cc(-c3ccc(F)cc3)[nH]c2C)CC1 | -64.5
Cl.c1coc(CNc2ncnc3ccccc23)c1 | 2.88
Cc1ccc2nc(N(CCN(C)C)C(=O)c3ccc4c(c3)OCCO4)sc2c1.Cl | -44.6
CSc1ccc(CN2CCN(C(=O)COc3cccc(C)c3)CC2)cc1 | -50.3
Cc1ccc2[nH]c(=O)c(CNS(=O)(=O)c3ccccc3)c(-c3ccccc3)c2c1 | 16.2
O=C1C2(c3ccccc3)CN(CCO)CC1(c1ccccc1)CN(CCO)C2 | -10.6
COc1ccccc1N1CCN(S(=O)(=O)CCNC(=O)C2CCCCC2)CC1 | -20.7
CCCCNC(=O)COC(=O)c1ccc(F)cc1Cl | -10.8
CC(=O)Nc1cccc(NC(=O)CSc2ccc(-c3ccco3)nn2)c1 | 0.763
CCN(CC)C(=O)Oc1nnc(SC(C)C)n1-c1ccc(Cl)c(Cl)c1 | -7.2
NC1=NC(=O)/C(=C\c2cccs2)S1 | 8.6
COc1ccc(NC(=O)CNC(=O)Cn2ccc3ccccc3c2=O)c(OC)c1 | 15
COc1cccc(CNCCNC(=O)c2nonc2N)c1.Cl | 9.27
COCCNc1ccc([N+](=O)[O-])cc1C(=O)Nc1cccc(C)n1 | -62.7
CCn1c(COc2ccc(C)cc2)nnc1SCc1ccc(C#N)cc1 | -59.6
Cc1nc2ccc(NC(=O)N3CCC(c4ccccc4)C3)cc2nc1C (stereo not shown) | -11.4
O=C(c1ccc(F)cc1)C(Cc1ccccc1)N1CCCCC1 (stereo not shown) | 1.82
CCN1CCCC1CNC(=O)Cn1cnc2sc(C)c(S(=O)(=O)N3CCC(C)CC3)c2c1=O (stereo not shown) | -14.5
CCN(CC)CCN(C(=O)c1ccc(S(=O)(=O)N2CCCC2)cc1)c1nc2cc(C)cc(C)c2s1.Cl | -44.1
